Hits are enriched below; roughly 2.6% of the tested compounds scored in any of these assays.
IDE act: IDE (human) activation, cell-based; P14735; HEK cells, FAbeta-B cleavage, fluorescence polarization; 0% vehicle, 100% cell-free pure enzyme wells; activation, % at 5.96 µM; hit rate 0.073% among 340,000; AID 493087;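 active means activation above the mean of all tested compounds plus 3 SD, set per screening campaign, cut at about 17% in these data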
Target sequence (P14735 whole entry, looked up): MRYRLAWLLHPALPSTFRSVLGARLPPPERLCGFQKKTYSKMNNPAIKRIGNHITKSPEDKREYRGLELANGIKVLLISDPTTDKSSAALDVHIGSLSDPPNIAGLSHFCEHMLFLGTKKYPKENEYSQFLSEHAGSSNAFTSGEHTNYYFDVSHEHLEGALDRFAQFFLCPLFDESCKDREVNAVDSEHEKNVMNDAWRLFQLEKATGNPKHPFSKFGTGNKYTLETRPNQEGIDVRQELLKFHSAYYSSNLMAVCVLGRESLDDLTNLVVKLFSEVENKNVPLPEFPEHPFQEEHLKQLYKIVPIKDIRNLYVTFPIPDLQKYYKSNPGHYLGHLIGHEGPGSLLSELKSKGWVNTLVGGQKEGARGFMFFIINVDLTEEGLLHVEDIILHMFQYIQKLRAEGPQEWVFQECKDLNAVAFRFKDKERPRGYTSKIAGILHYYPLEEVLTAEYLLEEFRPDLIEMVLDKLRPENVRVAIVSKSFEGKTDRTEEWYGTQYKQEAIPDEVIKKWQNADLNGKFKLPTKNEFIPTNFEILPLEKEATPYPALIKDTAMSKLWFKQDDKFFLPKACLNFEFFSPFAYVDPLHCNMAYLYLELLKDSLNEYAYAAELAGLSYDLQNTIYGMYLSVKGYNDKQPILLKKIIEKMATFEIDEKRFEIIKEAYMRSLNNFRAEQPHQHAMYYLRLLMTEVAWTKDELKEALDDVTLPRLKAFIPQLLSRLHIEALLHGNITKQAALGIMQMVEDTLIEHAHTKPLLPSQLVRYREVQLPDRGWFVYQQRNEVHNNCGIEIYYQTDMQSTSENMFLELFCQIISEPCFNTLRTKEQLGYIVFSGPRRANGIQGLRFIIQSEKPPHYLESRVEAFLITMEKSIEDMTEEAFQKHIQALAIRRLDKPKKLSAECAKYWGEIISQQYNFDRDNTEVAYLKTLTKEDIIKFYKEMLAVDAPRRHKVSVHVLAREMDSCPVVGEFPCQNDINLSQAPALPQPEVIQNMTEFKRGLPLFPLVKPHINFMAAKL
TPT1 inh: inhibitors of Candida albicans tRNA 2'-phosphotransferase TPT1 | recombinant caTPT1, FP RNA substrate dephosphorylation | inhibition, % at 5 µM | hit rate 0.81% among 300,000;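 active means inhibition above the mean of all tested compounds plus 3 SD, set per screening campaign, cut at about 24% in these data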;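 further: plate controls were DMSO alone for no effect and ferristatin control at 100 nM for full effect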
CRFR2-BP ag: agonists of human CRF-binding protein/CRF-R2 receptor complex | HEK293 CRF-R2/CRF-BP, calcium dye fluorescence (FLIPR); percent of saturating CRF peptide response | activation, % at 13.2 µM | hit rate 0.46% among 350,000 | AID 588473;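 active means activation of at least 50%, plus an integration ratio under a set limit after plate pattern correction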;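 further: plate controls were neutral control wells without compound for no effect and CRF at EC100 for full effect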
Myeloid diff MLP: promotes myeloid progenitor differentiation; ER-HoxA9 myeloid progenitors, lysozyme-GFP differentiation, flow cytometry; hit rate 1% among 360,000; calls only at 10 µM; AID 624256;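 active means normalized GFP-positive differentiation at or above the plate's own cutoff, the solvent-only control mean plus 3 SD; inconclusive means no clear call, values can overlap the other calls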;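 further: cells exposed to compound for four days before flow analysis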
IDE cell inh: cellular human IDE inhibition | P14735 | HEK cells, FAbetaB cleavage, fluorescence polarization | inhibition, % at 5.59 µM | hit rate 0.41% among 320,000 | AID 434962;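 active means percent inhibition above the average of all tested compounds plus 3 SD, set per screening campaign, cut at about 16% in these data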;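 further: IDE supplied by intact live HEK cells; FP after avidin binding of uncleaved biotin substrate so inhibition keeps polarization high; 0% = DMSO wells and 100% = 60 µM reference IDE inhibitor Ii1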
CRFR2-BP antag: antagonists of CRF-binding protein/CRF-R2 receptor complex; inhibition, % at 11.8 µM; HEK293 CRF-R2/CRF-BP, CRF-induced calcium fluorescence; AID 588475; hit rate 0.59% among 350,000;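 active means inhibition of the ligand-induced calcium signal above about 50% at the single tested concentration, limit read from the data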
TPT1 inh confirm: TPT1 (C. albicans) inhibition, confirmation | AID 2149 | hit rate 74% among 2,400 | inhibition, % at 5 µM | recombinant caTPT1, fluorescence polarization, RNase T1 coupled | shares compounds with TPT1 inh;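 active means inhibition above the primary screen limit, the mean inhibition of all tested compounds plus 3 SD, cut at about 25% in these data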
RNase T1 counter: blocks Aspergillus oryzae RNase T1, a TPT1 counter-screen; AID 2153; shares compounds with TPT1 inh; inhibition, % at 5 µM; RNase T1 cleavage, fluorescence polarization, 1536-well; hit rate 83% among 2,400;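 active means inhibition above the solvent-only control well mean plus 3 SD, limit set per screening run, cut at about 23% in these data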;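 further: plate controls were DMSO wells with enzyme for no effect and wells without RNase T1 for full effect; inhibitors block cleavage so intact labeled substrate keeps polarization high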
IDE inh confirm: confirmation of human insulin-degrading enzyme inhibitors in cells. inhibition, % at 5.59 µM. shares compounds with IDE cell inh. hit rate 51% among 1,200. HEK cells, FAbetaB cleavage, fluorescence polarization;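 active means mean inhibition across triplicate wells above the cutoff set by the earlier primary insulin-degrading enzyme screen, cut at about 16% in these data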;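 further: 0% = DMSO wells and 100% = 60 µM reference IDE inhibitor Ii1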
HEK cytotox: HEK cell cytotoxicity, counter-screen for IDE inhibitors | shares compounds with IDE cell inh | HEK293 cytotoxicity, ATP luminescence | hit rate 28% among 1,200 | AID 449730 | inhibition, % at 5.59 µM; in the data active means inhibition above about 22%;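 further: 0% = vehicle wells and 100% = reference cytotoxic drug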
Myeloid diff: myeloid differentiation induction; shares compounds with Myeloid diff MLP; ER-HoxA9 myeloid progenitors, GFP/Mac1 double-positive flow; calls only; hit rate 2% among 2,300;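 active means share of green or green-and-red cells above 9 and 9% in run 1 or 4 and 3% in run 2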
GFP autofluor: flagged as fluorescent in myeloid differentiation counter-screen | shares compounds with Myeloid diff MLP | ER-HoxA9 myeloid progenitors, no estrogen, GFP autofluorescence flow cytometry; vehicle wells 0%, positive control 100% | fluorescence response, % (no concentration beside the values) | hit rate 7.4% among 2,300 | AID 651707;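 active means over 5% cells positive for green fluorescent reporter, or over 2% positive for both it and APC stain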;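 further: range taken on the double positive population between DMSO and positive control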
An asterisk follows results filed as active; i = inactive; ? = inconclusive; . = not tested or not shown; + = active, no number.

SMILES	IDE act	TPT1 inh	CRFR2-BP ag	Myeloid diff MLP	IDE cell inh	CRFR2-BP antag	Myeloid diff	GFP autofluor	others
COc1ccc(CC2(CCc3ccncc3)C(=O)NC(=O)NC2=O)cc1	5.0	0.7	-1.0	i	6.0	6.8	.	.
COC(=O)C1=C(c2cc3ccccc3s2)C[C@@H]2CC[C@H]1N2C(=O)NC1CCCCC1	3.4	-1.5	-1.7	i	-0.1	10.3	+	0.3
C=C1C[C@]2(O)[C@@]3(C)CCC(=O)C(C)(C)C3=C(O)C(=O)[C@@]2(C)[C@@H]2C(=O)O[C@@](C)(C(=O)OC)C(=O)[C@@]12C	6.4	4.4	0.1	+	3.7	-7.6	i	0.0
Cc1cccc(C)c1-n1nnnc1C(CCc1ccccc1)N1CCC2(CC1)C(=O)NCN2c1ccccc1 (stereo unspecified)	.	.	.	i	.	.	.	.
COC(=O)C1=C(c2cccc(C#N)c2)C[C@@H]2CC[C@H]1N2C(=O)NC(C)C	0.9	.	-0.7	i	1.2	-5.2	.	.
Cc1cccc(C(=O)NC(Oc2ccccc2)C(Cl)(Cl)Cl)c1 (stereo unspecified)	5.1	1.9	-1.5	i	-4.6	12.7	i	2.1
CO[C@H]1C=CCCC=CC(=O)O[C@H]([C@H](C)C(=O)CCCC2CC(=O)NC(=O)C2)C(C)=C[C@@H](C)[C@@H]1O	.	.	.	i	.	.	.	.
COC(=O)C1=C(c2cccc(C#N)c2)C[C@@H]2CC[C@H]1N2C(=O)NC1CCCCC1	3.1	.	-2.0	+	6.5	8.5	i	0.0
CCCCCCn1c(O)c(C=Nc2ccccc2N2CCOCC2)c(=O)[nH]c1=S	.	0.8	9.5	i	3.4	-32.0	i	0.0
CS(=O)(=O)CCN1CC2CCCC(C2)C1	0.7	.	-1.2	?	.	0.7	.	.
COc1ccc(Oc2cc(NC(=O)c3nn(C)cc3[N+](=O)[O-])cc([N+](=O)[O-])c2)cc1	6.4	0.9	0.7	i	-0.9	19.4	i	0.3
CCN(CC)S(=O)(=O)c1ccc(C)c(NCC(=O)Nc2ccc(C#N)c(Cl)c2)c1	3.5	-5.7	5.3	+	0.7	-32.3	i	0.0
CCOC(=O)CSc1ccc(C(=O)N2CCC3(CC2)OCCO3)cc1[N+](=O)[O-]	3.6	2.2	3.5	i	2.0	-12.0	.	.
COCCOC(=O)c1c(N)n(Cc2ccco2)c2nc3ccccc3nc12	-5.5	-4.4	15.0	i	3.3	-13.6	i	1.7
C=CCC1(Cc2ccsc2)C(=O)NC(=O)NC1=O	3.3	.	-5.4	i	.	1.7	.	.
COc1cccc(C(=O)C2CCCN(C3CCOCC3)C2)c1 (stereo unspecified)	4.4	-2.6	0.5	i	-0.4	1.8	.	.
O=c1c2ccccc2nc(/C=C/c2ccccc2O)n1-c1ccccc1O	-8.1	24.6*	.	+	12.6	.	i	58.9*	TPT1 inh confirm=36.5*;RNase T1 counter=48.2*
Cn1c(=O)n(CC(=O)N2CCC3(CC2)OCCO3)c(=O)c2ccccc21	3.2	-2.8	1.6	+	1.6	-50.1	i	0.0
O=C1NCN(c2ccccc2)C12CCN(C(c1ccnc3ccccc13)c1nnnn1-c1ccc3c(c1)OCCO3)CC2 (stereo unspecified)	.	.	.	i	.	.	.	.
COc1ccc(OC)c(-n2c(O)c(/C=C3\C=Nc4ccccc43)c(=O)[nH]c2=O)c1	1.6	15.0	-1.4	i	5.8	-16.7	.	.
CC1CCN(C(CC(=O)c2ccccc2)C(=O)c2ccccc2)CC1 (stereo unspecified)	-26.1	.	-0.2	i	.	-38.1	.	.
O=C1NC(=S)N(c2ccc(Cl)cc2)C(=O)/C1=C/N1CCN(C(=O)c2ccco2)CC1	-3.4	39.4*	7.5	i	3.9	-1.6	i	0.4	TPT1 inh confirm=29.1*;RNase T1 counter=41.1*
CC(C)(C)N1CC(C(=O)c2ccccc2)C1c1ccccc1 (stereo unspecified)	4.5	.	-2.4	i	.	20.6	.	.
C=CCN1C(=O)C2(C(C(=O)OCC)=C(N)Oc3ccccc32)c2c1c1ccccc1oc2=O (stereo unspecified)	3.0	0.5	-0.5	i	1.5	14.1	i	0.0
COc1ccc2c(c1OC)CN1CCc3cc4c(cc3C1C2)OCO4 (stereo unspecified)	-0.4	-0.5	1.2	i	4.0	12.4	i	0.3
SMILES	IDE act	TPT1 inh	CRFR2-BP ag	Myeloid diff MLP	IDE cell inh	CRFR2-BP antag	Myeloid diff	GFP autofluor	others
CC1(C)C(c2ccccc2)=NC(c2cccnc2)N1O (stereo unspecified)	-1.7	-0.6	-2.2	+	5.8	9.1	i	0.0
Cc1cc(N2CCCC2)ccc1C=C(C#N)C#N	-5.0	8.7	17.5	+	7.7	-11.3	i	3.7
CC(C)OC(=O)c1c(N)n(Cc2ccco2)c2nc3ccccc3nc12	7.4	-3.4	29.4	i	-5.7	-0.4	.	.
COc1ccc(CCNCc2cccn2C)cc1OC	6.6	0.8	-1.5	i	0.2	11.1	.	.
OCC1(CO)COC(c2cccnc2)N1 (stereo unspecified)	4.0	-0.8	-1.3	i	6.1	-2.7	.	.
COc1cc(/C=C/c2nc3ccccc3c(=O)n2-c2ccc(O)cc2)ccc1O	-47.0	16.8	2.0	+	32.5*	-10.3	.	.	IDE inh confirm=111.3*;HEK cytotox=34.3*
O=C(/C=C/c1ccc2c(c1)OCO2)c1c(O)n(CCC2=CCCCC2)c(=O)[nH]c1=O	1.7	11.4	25.4	i	5.1	-38.0	i	0.4
C[C@]12CC[C@@H](O)C[C@@H]1CC[C@@H]1[C@@H]2CC[C@]2(C)C(=O)[C@H](O)C[C@@H]12	.	.	-0.5	i	.	4.5	.	.
